{
  "source": "PubChem BioAssay AID540276",
  "about": "(National Center for Advancing Translational Sciences (NCATS), 2011)",
  "note": "Screen size: about 300,000 compounds; about 5,400 (1.8%) were called active. About 28% were inconclusive and are not listed. The entries come from a sample that favours actives as a whole. Unmarked numbers belong to inactive results. The call rests on the fitted dose curve; tested in HEK293 cells. On the % scale 0 is the no-effect control and ±100 the full control effect; potency means the concentration at half of the fitted maximal effect.",
  "data": [
    {"experiment": "qHTS for inhibitors of binding or entry into cells for Marburg Virus", "settings": "Marburg virus pseudotyped entry inhibition, cell reporter; series mostly up to 37.8 µM; activity change, negative = inhibition: at the top concentration", "values": [
      {"smiles": "CN(Cc1ccccc1)Cc1ccccc1F", "activity change, negative = inhibition": "-10.3%"},
      {"smiles": "COc1ccccc1CNC(=O)CSc1nc(=O)n(Cc2ccncc2)c2c1CCC2", "activity change, negative = inhibition": "0.122%"},
      {"smiles": "COc1cc(/C=N/Nc2nc3ccccc3s2)ccc1O", "Potency": "10 µM (active)"},
      {"smiles": "Oc1ccc2ccccc2c1N=Nc1nccs1", "Potency": "3.55 µM (active)"},
      {"smiles": "COc1ccc(C)cc1NC(=S)N1CCOCC1", "activity change, negative = inhibition": "-15.3% [at 46.1 µM]"},
      {"smiles": "Cc1oc2ccc(O)c(CN3CCOCC3)c2c1C(=O)Nc1cccc(Cl)c1C", "activity change, negative = inhibition": "-0.854% [at 46.1 µM]"},
      {"smiles": "CCC(C)C(=O)Nc1ccccc1N1CCN(c2ccc(F)cc2)CC1", "note": "(stereo not given)", "Potency": "12.6 µM (active)"},
      {"smiles": "Cc1c(NC(=O)C(C)OC(=O)c2ccccc2O)c(=O)n(-c2ccccc2)n1C", "note": "(stereo not given)", "activity change, negative = inhibition": "-14.6%"},
      {"smiles": "O=C(O)c1ccc(S(=O)(=O)c2ccccc2)s1", "activity change, negative = inhibition": "0.365% [at 46.1 µM]"},
      {"smiles": "CCS(=O)(=O)Nc1ccc(C2=NN(C(C)=O)C(c3cccs3)C2)cc1", "note": "(stereo not given)", "activity change, negative = inhibition": "-4.67% [at 46.1 µM]"},
      {"smiles": "O=C(/C=C/c1cn(-c2ccccc2)nc1-c1ccc2c(c1)OCCO2)NCCCN1CCOCC1", "Potency": "3.55 µM (active)"},
      {"smiles": "CCc1ccc(NC(=O)C(=O)NNC(=O)c2cccs2)cc1", "activity change, negative = inhibition": "3.2% [at 46.1 µM]"},
      {"smiles": "CCOC(=O)C1=C(c2ccccc2)Nc2ncnn2C1c1ccc(Cl)cc1", "note": "(stereo not given)", "activity change, negative = inhibition": "4.14% [at 46.1 µM]"},
      {"smiles": "O=C(Nc1cc(S(=O)(=O)N2CCOCC2)ccc1N1CCOCC1)c1c(F)cccc1Cl", "activity change, negative = inhibition": "3.28%"},
      {"smiles": "CC1CCCCC12NC(=O)N(CC(=O)OCc1c(F)cccc1Cl)C2=O", "note": "(stereo not given)", "activity change, negative = inhibition": "-0.621%"},
      {"smiles": "Cc1cc(Nc2ccccc2)nc(N)n1", "activity change, negative = inhibition": "3%"},
      {"smiles": "COc1ccc(CCNC(=O)C(=O)NCC2OCCN2S(=O)(=O)c2cccs2)cc1OC", "note": "(stereo not given)", "activity change, negative = inhibition": "21.7%"},
      {"smiles": "COc1cccc2sc(NNC(=O)c3nc4ccccc4s3)nc12", "activity change, negative = inhibition": "-10.8%"},
      {"smiles": "S=c1[nH]nc(-c2ccco2)n1/N=C/c1ccccc1", "activity change, negative = inhibition": "15.3% [at 46.1 µM]"},
      {"smiles": "CN1CCC[C@@H]1CCO[C@](C)(c1ccccc1)c1ccc(Cl)cc1", "Potency": "9.2 µM (active)"},
      {"smiles": "Cc1ccc(-c2cn3cc(C)ccc3n2)cc1", "Potency": "0.316 µM (active)"},
      {"smiles": "CC(=O)CSc1nc(CCc2ccccc2)c(C#N)c(=O)[nH]1", "activity change, negative = inhibition": "2% [at 46.1 µM]"},
      {"smiles": "N#Cc1cccc(NC(=O)COC(=O)c2ccccc2C(=O)c2ccc(Cl)c([N+](=O)[O-])c2)c1", "Potency": "23.1 µM (active)"},
      {"smiles": "CCOc1ccc(C(O)Cc2nc3ccccc3n2C)cc1", "note": "(stereo not given)", "activity change, negative = inhibition": "14.5%"},
      {"smiles": "NC(=O)C1CCN(C(=O)c2cn(-c3ccccc3)nc2-c2cccnc2)CC1", "activity change, negative = inhibition": "7.53%"},
      {"smiles": "COc1ccc(CCNC(=O)CCCn2c(=O)c3ccccc3n(Cc3ccc(F)cc3Cl)c2=O)cc1OC", "activity change, negative = inhibition": "1.97% [at 46.1 µM]"},
      {"smiles": "Cc1cccc(C(=O)N[C@H](C(=O)NCc2cccs2)C(C)C)c1", "activity change, negative = inhibition": "2.48%"},
      {"smiles": "CC[C@]12c3[nH]c4ccc(Cl)cc4c3CCN1C(=O)[C@@H](CC(=O)NCCCOC)C[C@@H]2C(=O)N1CCN(C(=O)c2ccco2)CC1", "activity change, negative = inhibition": "-1.78%"},
      {"smiles": "Cn1c(N)cc(=O)n(C)c1=S", "activity change, negative = inhibition": "-7.14%"},
      {"smiles": "CCC(=O)Nc1ccccc1N1CCN(S(C)(=O)=O)CC1", "activity change, negative = inhibition": "0.651%"},
      {"smiles": "O=C(CC(=O)Nc1ccc(Cl)c(Cl)c1)N/N=C/c1ccc(O)cc1", "activity change, negative = inhibition": "-16.3%"},
      {"smiles": "O=C(c1cc2cc(Br)cc(Br)c2oc1=O)N1CCOCC1", "activity change, negative = inhibition": "15% [at 46.1 µM]"},
      {"smiles": "Cc1ccc(NC(=O)CSC2=C(C#N)[C@H](c3ccc4c(c3)OCO4)CC(=O)N2)cc1C", "activity change, negative = inhibition": "-6.33%"},
      {"smiles": "O=C(c1ccco1)N1CCN(C(=S)Nc2cc(F)cc(F)c2)CC1", "activity change, negative = inhibition": "-3.01% [at 46.1 µM]"},
      {"smiles": "COc1ccc(OC)c(NC(=O)CN2CCN(C(=O)c3ccco3)CC2)c1", "activity change, negative = inhibition": "10.5%"},
      {"smiles": "COc1ccc(CCn2ccc(O)c(Cc3ccc(Cl)cc3Cl)c2=O)cc1OC", "Potency": "3.98 µM (active)"},
      {"smiles": "Cc1csc(SCC(=O)Nc2sccc2C#N)n1", "Potency": "4.47 µM (active)"},
      {"smiles": "COc1ccc(CNC(=O)c2cc3c(s2)-c2ccccc2OC3)cc1", "Potency": "10 µM (active)"},
      {"smiles": "Cc1ccc2nc(C)cc(N/N=C/c3ccc(F)cc3)c2c1", "activity change, negative = inhibition": "9.21% [at 46.1 µM]"},
      {"smiles": "Cc1ccc2[nH]cc(CCNC(=O)c3ccc([N+](=O)[O-])cc3)c2c1", "activity change, negative = inhibition": "3.86%"},
      {"smiles": "c1ccc(CCc2ccccn2)cc1", "activity change, negative = inhibition": "-5.92%"},
      {"smiles": "O=C(Cc1ccc(S(=O)(=O)N2CCOCC2)s1)NCCOc1ccccc1F", "activity change, negative = inhibition": "15.4% [at 46.1 µM]"},
      {"smiles": "COc1cc2c(cc1OC)CN(CC(=O)Nc1ccc(F)cc1)CC2", "activity change, negative = inhibition": "-0.577%"},
      {"smiles": "CCOc1cc(C)c(S(=O)(=O)NCc2ccccn2)cc1C", "activity change, negative = inhibition": "-3.87%"},
      {"smiles": "CCOC(=O)N(Cc1ccccc1)C1CC1", "activity change, negative = inhibition": "-15.5%"},
      {"smiles": "NCCCCCC(=O)N/N=C/c1ccc2nccnc2c1", "Potency": "2.82 µM (active)"},
      {"smiles": "c1ccc(-c2cn3cccnc3n2)cc1", "activity change, negative = inhibition": "17.4%"},
      {"smiles": "Cc1ccc2c(c1)N(C(=O)CCC(=O)NCc1ccccc1F)CC(C)O2", "note": "(stereo not given)", "activity change, negative = inhibition": "-2.34% [at 46.1 µM]"},
      {"smiles": "COc1ccccc1C1C2=C(COC2=O)Nc2cc3c(cc21)OCO3", "note": "(stereo not given)", "activity change, negative = inhibition": "5.47%"},
      {"smiles": "c1cnc(NC2C3CC4CC(C3)CC2C4)nc1", "note": "(stereo not given)", "activity change, negative = inhibition": "-0.235%"},
      {"smiles": "Cn1nnnc1SCC(=O)Nc1sccc1C(N)=O", "activity change, negative = inhibition": "-3.85%"},
      {"smiles": "COc1ccccc1C(=O)NCCC(=O)NCC(c1ccco1)N1CCCCC1", "note": "(stereo not given)", "activity change, negative = inhibition": "0.853%"},
      {"smiles": "COC(=O)c1sc2ncccc2c1OCc1ccc(Cl)cc1Cl", "activity change, negative = inhibition": "5.87%"},
      {"smiles": "COc1ccc(C2(CNC(=O)Cc3ccc(OC)c(OC)c3)CCCC2)cc1", "activity change, negative = inhibition": "-28.1% [at 46.1 µM]"},
      {"smiles": "O=C(CSc1nnc(N2CCOCC2)n1-c1cccc(F)c1)N1CCN(c2ccccn2)CC1", "activity change, negative = inhibition": "-2.18%"},
      {"smiles": "Cc1ccc2nc(SCC(=O)NC3CCCC3)[nH]c2c1", "activity change, negative = inhibition": "24.9% [at 46.1 µM]"},
      {"smiles": "O=C(NC1(C(F)(F)F)N=C(c2ccccc2)N(C2CCCCC2)C1=O)c1ccccc1F", "note": "(stereo not given)", "activity change, negative = inhibition": "-21.3% [at 46.1 µM]"},
      {"smiles": "Cc1ccc(C(=O)Nc2ccc3c(c2)OCCO3)cc1S(=O)(=O)N1CCOCC1", "activity change, negative = inhibition": "6.93%"},
      {"smiles": "CC(C=Cc1ccccc1)=NNS(=O)(=O)c1ccc([N+](=O)[O-])cc1", "activity change, negative = inhibition": "5.6% [at 46.1 µM]"},
      {"smiles": "Cn1c(=O)[nH]c2c(c(C(=O)O)nn2C)c1=O", "activity change, negative = inhibition": "-0.0312% [at 46.1 µM]"}
    ]}
  ]
}
